# Hits are enriched below; roughly 5.4% of the tested compounds scored in any of these assays.
# GASC-1 inh – blocks human GASC-1 demethylase activity | Q9H3R0 | inhibition, % at 2.35 µM | actives 0.069% (n = 330,000) | GST-JMJD2C(1-420) H3K9me3 demethylation, DELFIA europium;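 active = more than half of a compound's replicate wells show inhibition beyond 50%, single wells judged on their own value; inconclusive = some, but no more than half, of replicates pass 50% inhibition; inactive = no replicate passes 50% inhibition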;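 also: signal counts dimethyl H3K9 product captured on neutravidin plate; 0% = median of DMSO wells and 100% = 0.3 times that DMSO median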
# Target sequence (Q9H3R0 1-420 limits assumed): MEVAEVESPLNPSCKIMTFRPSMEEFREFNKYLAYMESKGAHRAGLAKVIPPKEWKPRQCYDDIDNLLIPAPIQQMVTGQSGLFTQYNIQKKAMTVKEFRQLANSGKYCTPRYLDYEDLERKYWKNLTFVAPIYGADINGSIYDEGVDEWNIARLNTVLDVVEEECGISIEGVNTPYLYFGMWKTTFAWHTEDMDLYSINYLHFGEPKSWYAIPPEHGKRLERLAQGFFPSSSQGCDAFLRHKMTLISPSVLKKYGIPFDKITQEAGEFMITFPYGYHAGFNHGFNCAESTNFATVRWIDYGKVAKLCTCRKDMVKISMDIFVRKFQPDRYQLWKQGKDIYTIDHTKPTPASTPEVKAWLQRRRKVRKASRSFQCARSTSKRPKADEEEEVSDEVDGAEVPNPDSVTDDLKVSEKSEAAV
# ALR inh – blocks human ALR sulfhydryl oxidase activity. P55789. purified ALR, DTT oxidation, H2O2 HRP-luminol luminescence. inhibition, % (concentration not given with the values). actives 3.8% (n = 290,000). AID 485317;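 active = mean replicate inhibition above about 79%, with every replicate also reaching it, limit read from the data; inconclusive = only one of the two criteria met; inactive = mean below limit and not every replicate reaching it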
# Target sequence (P55789 whole entry, looked up): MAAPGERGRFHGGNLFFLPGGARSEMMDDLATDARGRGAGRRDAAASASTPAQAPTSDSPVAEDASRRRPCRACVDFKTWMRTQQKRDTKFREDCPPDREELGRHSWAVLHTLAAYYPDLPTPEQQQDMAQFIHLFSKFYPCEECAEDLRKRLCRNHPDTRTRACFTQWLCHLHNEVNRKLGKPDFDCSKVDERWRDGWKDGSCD
# Exocytosis inh – blocks lytic granule exocytosis. TALL-104 LAMP-1 surface exposure, flow cytometry; cells stimulated with thapsigargin and PMA. inhibition, % at 10 µM. actives 0.66% (n = 360,000). AID 651702;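 active = inhibition above about 55%, limit read from the data; inconclusive = no clear call, values can overlap the other calls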
# SMARCA2 act – activators of SMARCA2 function; MG213 cells, MMTV-luciferase reporter, dexamethasone, overnight; actives 1% (n = 370,000); AID 652017; activation, % at 9.1 µM; in the data active = activation above about 7.8%;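 also: 0% = vehicle wells and 100% = reference activator wells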
# M18AAP inhibitor – blocks P. falciparum M18 aspartyl aminopeptidase | recombinant PfM18AAP, H-Glu-NHMec fluorogenic cleavage | inhibition, % at 7.35 µM | actives 1.2% (n = 290,000) | AID 1822;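 active = inhibition above the campaign mean inhibition over all tested compounds plus 3 SD, cut at about 28% in these data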;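 also: 0% = plate median of test compound wells and 100% = 2 mM ZnCl2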
# MIN6 prolif – MIN6 beta-cell proliferation induction | MIN6 cells proliferation, ATPlite luminescence, 48 h; cells starved in 0.2% serum; 100% = growth in 10% serum | proliferation, % at 10 µM | actives 0.29% (n = 330,000) | AID 2380;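 active = compounds whose signal lies at least 3.5 SD above the mean of all wells on their plate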;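 also: 0% = DMSO-treated cells in low-serum medium and 100% = 10% serum control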
# Numbers without * were called inactive; ? = inconclusive; / = no result shown.
SMILES,GASC-1 inh,ALR inh,Exocytosis inh,SMARCA2 act,M18AAP inhibitor,MIN6 prolif
CCOC(=O)c1c(NC(=O)COC(=O)CCNS(=O)(=O)c2ccccc2)sc(C(=O)N(C)C)c1C,/,/,0.9,0.6,/,-1.1
O=[N+]([O-])c1cccc(N/N=C/c2cccc(O)c2O)c1,-22.8,99.9*,0.3,6.0,41.5*,-5.0
COCCNC(=O)COc1ccc(Nc2ccccc2)cc1,-26.2,98.8*,1.0,-2.1,9.3,-3.9
O=C(O)COc1ccc(Nc2ccccc2)cc1,6.0,99.4*,-1.4,1.0,12.0,0.3
CSCc1ccc(C(=O)N2CCCC(Nc3ccc(F)cc3)C2)o1 (configuration not stated),9.8,98.2*,-6.3,0.3,4.7,-5.7
CSCc1ccc(C(=O)N2CCCC(Nc3ccc4c(c3)OCCO4)C2)o1 (configuration not stated),0.7,98.8*,-0.3,4.3,4.5,-0.6
CCOc1ccccc1N(CC(=O)NCCSc1ccccn1)S(=O)(=O)c1ccccc1,-5.2,-5.3,4.0,-2.9,8.9,0.0
O=C(NCC1CCCO1)C(c1ccncc1)N(Cc1cccs1)C(=O)CN1C(=O)c2ccccc2S1(=O)=O (configuration not stated),1.9,8.0,-0.1,-1.6,-4.7,-2.5
COc1cccc(CNc2ccc3c(c2)nc(C)n3C)c1OC,-5.4,99.2*,-11.6,1.9,9.3,-3.7
O=c1c(-c2ccc(O)cc2)coc2cc(OC3OC(CO)C(O)C(O)C3O)ccc12 (configuration not stated),5.1,99.3*,-6.0,1.7,1.4,-4.0
CCN(CC)C(=O)CC[C@@H]1CC[C@]2(CCCN(Cc3ccccc3)C2)O1,/,/,/,-5.3,/,/
CCCN(CCC)Cc1cc(=O)oc2ccccc12,/,/,/,-2.3,/,/
COc1ccccc1N1CCN(CCCC(=O)c2ccc(F)cc2)CC1,2.1,64.0,-3.6,-3.0,-10.5,1.4
Cc1ccc(CCNC(=O)CS(=O)Cc2nc(-c3cccc(C)c3)oc2C)cc1 (configuration not stated),7.1,99.4*,6.0,-3.6,11.3,-5.1
COC(=O)C1CN(C2CCCC2)CCS(=O)(=O)N1Cc1ccc(C(F)(F)F)cc1 (configuration not stated),/,/,/,-2.5,/,/
O=C(O)COc1ccc(Oc2ccccc2)cc1,4.6,-4.2,-0.5,-4.0,0.5,-3.3
Cc1ccc(Nc2nnc(SCc3cc(=O)n4cc(C)ccc4n3)s2)cc1,-9.4,98.8*,0.2,-3.6,2.7,-3.5
CC(C)CC1(C(=O)O)NC(c2ccccc2O)C2C(=O)N(C(C)C)C(=O)C21 (configuration not stated),-3.5,93.4*,5.8,0.7,-11.9,-0.3
CCCCC(NC(=O)CCc1c(C)c2cc3c4c(oc3c(C)c2oc1=O)CCCC4)C(=O)O (configuration not stated),-2.4,95.9*,-6.4,-6.8,3.0,-4.6
Cc1[nH]n(-c2ccccc2)c(=O)c1C(C[N+](=O)[O-])c1ccc(Br)cc1 (configuration not stated),-17.6,41.1,17.5,0.7,29.7*,-3.8
O=C(NCC1CCN(C(=O)C(=O)c2cccs2)CC1)c1ccc2c(c1)CCO2,/,/,/,-3.7,/,/
Cc1ccc(S(=O)(=O)n2nc(OC(=O)c3ccco3)cc2N)cc1,-3.7,97.9*,-2.1,-4.2,2.1,-0.5
COc1cc(CNc2ccc(N3CCCC3)cc2)cc(Cl)c1OC,9.8,19.0,0.7,-5.8,11.3,-6.8
COc1ccc(C2=Nn3c([n+](C)c4ccccc43)SC2)cc1,6.4,66.5,1.6,-5.5,3.0,-6.7
Cc1occc1-c1nnc(SCC(=O)N[C@@H]2CCc3ccccc32)n1-c1ccccc1,/,/,/,-6.1,/,/
SMILES,GASC-1 inh,ALR inh,Exocytosis inh,SMARCA2 act,M18AAP inhibitor,MIN6 prolif
CCOC(=O)C1CSCCS(=O)(=O)N1Cc1ccccc1F (configuration not stated),/,/,/,-5.1,/,/
COc1cccc(-c2nc(CS(=O)(=O)CC(=O)NCCCN3CCN(C)CC3)c(C)o2)c1,-25.9,98.5*,-0.7,-2.8,-2.0,-3.0
O=C(O)CCc1[nH]c2ccccc2c1Sc1ccccc1,-14.9,99.4*,2.7,0.4,9.1,-0.8
CCOC(=O)c1oc2ccccc2c1CN1CCN(C(=O)c2ccccc2)CC1,19.3,-2.7,-5.5,-4.1,4.1,4.9
CCOC(=O)Cn1c(=O)oc2cc(S(=O)(=O)Nc3ccc(N(CC)CC)cc3C)ccc21,1.6,98.8*,-3.4,0.7,25.1,-6.0
COCCCNC(=O)C[C@H]1C[C@@]2(C(=O)OC)C(=C[C@H](COCc3ccccc3)O[C@@H]2C)N(Cc2ccco2)C1=O,/,/,/,-2.6,/,/
Cc1ccc2c(c1)N(CC(=O)NCCCc1ccccc1)C(=O)c1cccnc1O2,-26.2,-3.4,2.6,3.1,-0.3,-1.4
Cn1c(N)c(N2CCN(c3ccccc3)CC2)c(=O)[nH]c1=O,5.2,98.4*,-0.8,1.1,-8.8,-2.1
Cc1nn(-c2ccccc2)c2c1C(c1ccc(O)c(O)c1)N1C(=N2)C(Nc2ccccc2)=Nc2ccccc21 (configuration not stated),-29.6,2.9,3.2,0.0,34.2*,-6.6
COc1ccc(CCC(=O)N(C)CC(=O)Nc2ccc(N3CCOCC3)cc2)cc1,-4.1,93.6*,0.3,0.4,7.9,-0.1
Cc1cc(C)nc(/N=c2/ssnc2Cl)c1,2.6,/,82.2*,1.0,29.2*,-4.2
CC(=O)Nc1ccc(O)cc1,/,99.4*,-1.9,0.4,/,-3.1
Cc1cccc(NC(=O)c2cccc3c2-c2ccccc2C3=O)c1C,/,/,/,3.2,/,/
O=C(c1ccccc1)N1CCN(c2ncccn2)CC1,5.3,-12.4,-5.6,-4.2,2.1,-2.9
CN=C1S/C(=C\c2ccc(O)c(Br)c2)C(=O)N1C,-10.2,96.3*,5.5,0.8,4.0,-4.8
CCOc1ccc(C(C)=O)cc1N1C(=O)C2C3C=CC(O3)C2C1=O (configuration not stated),2.2,2.9,104.6*,/,-166.6,-5.7
CC1CCN(C(=O)C2CCC(CNS(=O)(=O)c3ccc4c(c3)C(C)(C)C(=O)N4C)CC2)CC1 (configuration not stated),/,/,13.1,-3.1,/,/
C=CCn1cccc(C(=O)Nc2ccc(Cl)cc2)c1=O,2.5,-3.7,-1.0,-1.6,4.1,-1.0
Cc1ccc(S(=O)(=O)N2C3CCCCC3O[C@H]2CC(=O)c2cccs2)cc1 (some centres not stated),/,/,-1.5,-3.1,/,/
CCOc1ccc(Nc2nc3ccccc3n2C)cc1,12.8,93.6*,-1.6,4.1,/,-1.1
COCCNC(=O)COC(=O)CSCc1nc2ccccc2s1,0.2,98.2*,3.3,-0.3,13.2,-2.9
Cc1ccc(NC2CCCN(C(=O)CCC3=NNC(=O)CC3)C2)cc1C (configuration not stated),-30.3,98.1*,-1.0,-0.7,9.5,-0.4
Cc1ccc(NC(=O)CN(C)C(=O)COC(=O)c2ccc(NC(=O)CC#N)cc2)cc1,-0.8,89.7*,2.1,3.9,/,-1.5
CCn1c(-c2nn(C)c(C)c2Cl)n[nH]c1=S,3.9,/,-5.8,6.2,4.5,-0.8
Cc1ccc2nc(N3C(=O)C(O)=C(C(=O)c4ccco4)C3c3ccc(O)cc3)sc2c1 (configuration not stated),-1.6,/,-4.0,1.1,19.0,-3.2
Cc1ccc(N2CCN(/N=C\c3cccnc3)CC2)cc1,/,/,/,-2.4,/,/

# High-throughput results deposited in PubChem BioAssay by several laboratories.
